This is an account of results in PubChem BioAssay (NCI).

Common to all, as to test: NCI-60 one-dose screen, 48 h (100 = growth as untreated, 0 = no growth, -100 = all killed)
What all share (details): 10 µM unless noted

Test [1] concerns NCI-H23 lung.
Test [2] deals with NCI-H226 lung.
The test system of test [3] is NCI-H322M lung.
Test [4] relates to HOP-62 NSCLC.
Test [5] relates to NCI-H460 lung.
The test system of test [6] is HOP-92 NSCLC.
Test [7] relates to NCI-H522 lung.
Test [8] concerns A549/ATCC NSCLC.
The subject of test [9] is 786-0 renal.
The test system of test [10] is COLO 205 colon.
The test system of test [11] is DU-145 prostate.
Test [12] concerns K-562 leukemia.
Test [13] deals with MALME-3M melanoma.
In test [14] the test system is MDA-MB-231 breast.
Test [15] relates to RXF 393 renal.
Test [16] deals with SF-268 CNS.
Test [17] relates to SF-295 CNS.
Test [18] deals with SF-539 CNS.
Test [19] concerns UACC-257 melanoma.
In test [20] the test system is M14 melanoma.

Each structure is given as a SMILES string. This is part of a sample that, as a whole, favours compounds with a hit. Of some 83,000 tested, about 20% had one in any assay.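 Results are percent growth after 48 hours of single-concentration exposure. 100 means growth as in untreated cells, lower positive values show inhibition; negative values down to -100 show cell death.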 Values without a mark were called inactive. The source made the active and inactive calls. Rule for the calls: active = growth percent below 10; inactive = the rest.

On to `COC1OCC(OS(=O)(=O)c2ccc(C)cc2)C(OC(=O)c2ccccc2)C1OC(=O)c1ccccc1` (stereo unspecified), for which the growth in test [1] was 68.4%; in [2] it was 68.4%; in [3] it was 76.6%; in [4] it was 42.2%; in test [5], 17.4%; in [6], 62.2%. The growth is 19% in test [7]; 48.7% in [8]; 42.1% in test [9]; 36.4% in test [10]; 66.6% in [11]; 37.8% in test [12]. Moreover, the growth is 37.3% in test [13]; 57.2% in test [14]; 49.6% in test [15]; 62.4% in test [16]; 30% in test [17]; 39.2% in [18]. In addition, the growth in [19] was 71%.

`CCn1cc(C(=O)O)c(=O)c2cc(F)c(N3CCN(CC(=O)Nc4ccc(C(C)=O)cc4)CC3)cc21`: the growth was 93% in test [1]; 86.3% in test [2]; 101% in [3]; 101% in test [4]; 107% in [5]; 92.8% in test [6]. In addition, the growth in test [7] is 96.9%; in [8], 94.6%; in [9], 98%; in test [10], 121%; in [11] it was 111%; in test [12], 94.6%. Also, the growth was 105% in test [13]; 100% in [14]; 102% in test [15]; 102% in test [16]; 103% in [17]; 98% in test [18]. Moreover, the growth is 93.1% in test [19] and 102% in test [20].

For the molecule `COc1ccc(-c2nn(-c3ccc(NC(=O)Nc4ccc(Cl)c(C(F)(F)F)c4)cc3)cc2-c2ccncc2)cc1Cl`, the growth was 6.3% (active) in [1]; 1.73% (active) in test [2]; 32.7% in [3]; -0.289% (active) in [4]; -28.2% (active) in test [5]; -22% (active) in test [6]. The growth was -2.66% (active) in test [7]; 10.3% in test [8]; -33.7% (active) in test [9]; -74.5% (active) in test [10]; 20.5% in [11]; 10.3% in test [12]. The growth in test [13] was 2.95% (active); in [14] it was -52.1% (active); in test [15] it was -68.3% (active); in test [16], 19%; in test [17], -25.9% (active); in test [18], -1.2% (active). Moreover, the growth is -5.92% (active) in test [19] and -4.4% (active) in test [20].

For `COC(=O)c1oc2c(C(C)=O)c(OCCCN(C)C)ccc2c1C`, the growth is 97.3% in [1]; 96.1% in [2]; 82.2% in [3]; 123% in [4]; 118% in [5]; 28.1% in [6]. Also, the growth was 86.4% in test [7]; 110% in test [8]; 96% in test [9]; 109% in test [10]; 150% in test [11]; 73.3% in test [12]. Moreover, the growth in test [13] is 72.3%; in [14], 95%; in test [15], 96.1%; in test [16], 207%; in test [17], 109%; in test [18] it was 124%. In test [19], the growth was 106%.

As for `CCOC(=O)c1cnc2c(OC)ccc(OC)c2c1Cl`, the growth was 110% in [1]; 113% in test [2]; 120% in test [3]; 101% in test [4]; 108% in test [5]; 98.5% in test [6]. The growth is 120% in test [7]; 97.3% in test [8]; 117% in test [9]; 117% in test [10]; 118% in test [11]; 116% in test [12]. In addition, the growth in test [13] was 98.3%; in test [14], 128%; in test [15], 115%; in [16], 98.9%; in [17] it was 110%; in [18], 104%. Further, the growth in [19] is 101%.

On to `Nc1nccc2c1ccn2-c1ccc(NC(=O)Nc2cccc(C(F)(F)F)c2)cc1`, for which the growth in [1] is 90%; in test [2], 81.9%; in test [3] it was 98.2%; in test [4], 94.2%; in test [5], 90.8%; in [6] it was 57.4%. Also, the growth in [7] was 87.2%; in [8], 91.3%; in test [9], 110%; in test [10] it was 92.1%; in test [11] it was 96.7%; in test [12], 81.5%. In addition, the growth in [13] was 99.3%; in [14], 72.9%; in test [15], 97.8%; in test [16], 96.3%; in [17], 78.2%; in test [18], 86.1%. In test [19], the growth is 113%.

`CC(C)(CCN=C(N)Nc1ccccn1)c1ccc(C(F)(F)F)cc1`: the growth is 11.8% in [1]; 42.4% in [2]; 45.5% in test [3]; 50.4% in [4]; 18.3% in test [5]; -2.94% (active) in test [6]. For the same molecule, the growth in test [7] is 4.82% (active); in [8], 31.2%; in test [9], 29.2%; in test [10] it was -72.8% (active); in test [11] it was 52.7%; in [12] it was -31.2% (active). The growth in test [13] is -49.4% (active); in test [14] it was -14.4% (active); in [15], 26.2%; in test [16] it was 51.2%; in test [17], 6.92% (active); in test [18], 53.9%. For the same molecule, the growth in test [19] is -7.98% (active); in test [20], -64.3% (active).

As to `O=S(=O)(CCN1CCOCC1)Nc1cc(-c2ccc3ncnc(Nc4ccc(F)c(Cl)c4)c3c2)cnc1Cl`, the growth in [1] was 28%; in [2], 26.9%; in [3] it was 0.347% (active); in [4], -0.609% (active); in test [5] it was 14.8%; in [6], -20.8% (active). Moreover, the growth in test [7] is 17.2%; in test [8], 10.3%; in [9], 8.06% (active); in test [10], -6.12% (active); in test [11], 15.6%; in [12] it was 42.3%. Besides, the growth in test [13] was -23.1% (active); in [14] it was -1.28% (active); in test [15] it was -19% (active); in [16], 16.8%; in [17], 2.93% (active); in test [18], -34.5% (active). The values for the growth in test [19] and in test [20] were -3.1% (active) and 14.5%, respectively.
